Outcome and AC50 data for eleven molecules are collected here from PubChem BioAssay (EPA / NIEHS).

Each structure is given as a SMILES string. “And” between values parts separate entries of the source, which are not always exact repeats. Equal values may be shown once. The source made the active and inactive calls. The calls were made as follows: active = hit-call score of the fitted dose curve at least 0.9, where 1 is the maximum; inactive = score below 0.9.

The nature of the experiment: BSK_BF4T_SRB: Viability Assessment in the BioMAP Diversity Plus: BF4T Assay (AID 2284274). Conditions: primary human bronchial epithelial cells with fibroblasts. The protocol:
BSK_BF4T is a cell-based, multiplexed-readout assay that uses bronchial epithelial cells and dermal fibroblasts, a human vascular primary cell, with measurements taken at 24 hours after chemical dosing in a microplate: 96-well plate.BSK_BF4T_SRB is an assay component measured in the BSK_BF4T assay. It measures 0.1% sulforhodamine related to cell death using Sulforhodamine staining technology.Data from the assay component BSK_BF4T_SRB was analyzed at the endpoint, BSK_BF4T_SRB, in the positive analysis fitting direction relative to DMSO as the negative control and baseline of activity. Using a type of viability reporter, gain or loss-of-signal activity can be used to understand protein changes. To generalize the intended target to other relatable targets, this assay endpoint is annotated to the 'cell morphology' intended target family, where the subfamily is 'cell conformation'.
The levels of cell surface (or secreted, indicated by the prefix "s") biomarker endpoints were measured by ELISA. Overt cytotoxicity to cells in confluent adherent cultures (all systems other than the BT system) was assessed by measuring total protein levels using sulforhodamine B (SRB) staining in parallel cultures at the time of biomarker measurements, indicated as SRB endpoints. For proliferation assays for adherent cell types, individual cell types are cultured at sub-confluence and relative cell numbers quantified by SRB staining at time points optimized for each system (48 h: 3C and CASM3C systems; 72 h: BT and HDF3CGF systems; 96 h: SAg system). SRB was performed by staining cells with 0.1% SRB after fixation with 10% TCA and reading wells at 560 nm.Viability and proliferation of PBMC (T cells) was quantified by Alamar Blue reduction for the SAg and BT systems. For PBMC viability (referred to as PBMC Cytotoxicity within the assay endpoint names), cells were plated (75,000/well in a 96-well plate) and then chemical samples added for 1 h before addition of activators, SEB and TSST-1 (20 ng/mL final concentration each). Cells were incubated for 90 h. Then, Alamar Blue (20 uL/well) (Invitrogen, Cat DAL1100) was added for 6 h, and the plates were read with a fluorescence microplate reader at 546/580 nm (excitation/emission). For PBMC proliferation, cells were plated and activated as above but incubated for only 16 h prior to addition of Alamar Blue. Plates were read after 6 h.
As for `CN(Cc1cnc2nc(N)nc(N)c2n1)c1ccc(C(=O)N[C@@H](CCC(=O)O)C(=O)O)cc1`, the outcome was inactive.

For `O=S(=O)(O)C(F)(F)C(F)(F)C(F)(F)C(F)(F)C(F)(F)C(F)(F)C(F)(F)C(F)(F)C(F)(F)C(F)(F)F`, the outcome was inactive. With `O=C(O)CCC(F)(F)C(F)(F)C(F)(F)C(F)(F)C(F)(F)F`, the outcome was inactive. For the molecule `CN(CCO)S(=O)(=O)C(F)(F)C(F)(F)C(F)(F)C(F)(F)C(F)(F)C(F)(F)C(F)(F)C(F)(F)F`, the outcome was inactive. In the case of `O=C(O)C(F)(F)OC(F)(F)C(F)(F)OC(F)(F)C(F)(F)OC(F)(F)C(F)(F)C(F)(F)C(F)(F)F`, the result was inactive. Take `O=P(O)(O)CCC(F)(F)C(F)(F)C(F)(F)C(F)(F)C(F)(F)C(F)(F)F`: the outcome was inactive. As to `C=CC(=O)OCCC(F)(F)C(F)(F)C(F)(F)C(F)(F)C(F)(F)C(F)(F)C(F)(F)C(F)(F)F`, the result was inactive.

For `O=C(O)CCC(F)(F)C(F)(F)C(F)(F)C(F)(F)C(F)(F)C(F)(F)F`, the outcome was inactive.

For `O=P(O)(O)CCC(F)(F)C(F)(F)C(F)(F)C(F)(F)C(F)(F)C(F)(F)C(F)(F)C(F)(F)F`, the outcome was inactive. Turning to `O=C(CC(=O)C(F)(F)C(F)(F)C(F)(F)F)c1cccs1`, the half-maximal activity concentration (AC50) (commonly the midpoint of the concentration-response curve, whichever way the signal moves) is 23.9 µM (active) and 26.7 µM (active). In the case of `OCC(F)(F)C(F)(F)C(F)(F)C(F)(F)C(F)(F)C(F)(F)C(F)(F)C(F)(F)C(F)(F)C(F)(F)C(F)(F)F`, the outcome was inactive.
